According to the supplement of paper PMC10338343:
± gives the standard deviation.

What follows are sequences tested on MILI (PIWIL2) piRISC loaded with L1MC piRNA (26 nt) (assay: pre-steady-state target cleavage rate (min^-1); guide: L1MC piRNA 5'p-UAACUAAAUACUAUGCAAGCUGUAGG; MIWI and MILI are mouse PIWI proteins and EfPiwi is from a freshwater sponge; tags in brackets are library labels; higher = faster piRNA-guided slicing of the target). Details: auxiliary factor: 500 nM mouse GTSF1.
In short: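 In HEPES–potassium acetate buffer at 33 °C, […] transcribed, DNA-blocked target RNA library was mixed with 1 nM active affinity-purified piRISC carrying one synthetic guide, with or without 500 nM GTSF1 partner protein, for 0–8 or 0–960 min. Uncleaved targets were sequenced and normalised to depth and to weakly complementary targets; three trials were pooled and k3 was capped at 0.0001 min^-1. The pre-steady-state cleavage rate followed from a burst-and-steady-state fit.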
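Also: 1 nM active piRISC with 0.1 nM target library at 33 °C single turnover.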

Sequence	pre-steady-state target cleavage rate
UCCUGGUACAGCUUGGAUACUAUUUAGUUA	0.153 ± 0.059
UCCUGCUACAGCUUGCUAAGUAUUUAGAAA	0.0738 ± 0.017
UCCUGGAUGAGCUUGCAUAGUAUUUAAUUA	0.0516 ± 0.014
UCCUGGAUGUCGUUGCAUAGUAAUUAGUAA	0.0579 ± 0.013
UCCUGGAUCAGCUUGCAUAGAAUUAAGUUA	0.0383 ± 0.011
UCCUGGAUCAGCUUGCAUACUAUUUACAAA	0.0104 ± 0.0042
UCCUGGAACAGCUUGCAAACUAUUUAGUUA	0.0282 ± 0.0064
UCCUGGAUGUCGUUGCAUAGUAUUUAGGUA	0.0112 ± 0.0062
UCCUGGAUGACGAUGCAUAGUAUUUAGUAA	0.128 ± 0.016
UCCUGGUUGAGCUUGCAUAGUAUUUACAAA	0.0198 ± 0.0068
UCCUGGUACAGCUUGCAUUAGUAUUUAGUUA	0.017 ± 0.0074
UCCUGGAACAGCUUGCAUAGAUAUUAGUAA	0.0101 ± 0.0057
UCCUGGAUGAGCUUGCAUAUAUUUAGUUA	0.00951 ± 0.0043
UCCUGGAUCACGUUGCAUAGUAUUUACAAA	0.0591 ± 0.015
UCCUGGAUGUCGUUCCAUAGUAUUUAGUUA	0.00992 ± 0.0041
UCCUCCUACACCUUGCAUAGUAUUUUCAAA	0.0721 ± 0.021

Sequence	pre-steady-state target cleavage rate
UCCUGCUACAGCUUGCAUACUAUUUACAAA	0.0741 ± 0.024
UCCUGGAUGUCCUUGCAUUGUAUUUUGUUA	0.0388 ± 0.013
UCCUGGAUGUCGUUGCAUAGUAUAUUGUUA	0.0458 ± 0.017
UCCUGGAUGAGGUUGCAUACUAUUUAGUUA	0.0167 ± 0.006
UCCUGGAUGAGCUAGCAUAGUAUUUUGUUA	0.159 ± 0.036
UCCUGGAUGUCCUUGCAUAGUAUUUUCAUA	0.0192 ± 0.0081
UCCUGGAUGAGCUACGAUAGUAUUUAGUUA	0.00662 ± 0.0035
UCCUGGAUCAGCUUGCUAUGUAUUUAGUAA	0.00621 ± 0.0032
UCCUGGAUGUCGUAGCUUAGUAUUUAGUUA	0.0118 ± 0.0046
UCCUGGAUGAGCUAGCAUAGUAUUUACUUA	0.169 ± 0.042
UCCUGGAUCACCUUGCAUAGUAUUUAGAAA	0.22 ± 0.051
UCCUGGAUGUCGAUGCAUAGUAUUCAGUUA	0.0263 ± 0.0083
UCCUGGAUCAGCUUCCAUAGUAAUUAGUUA	0.00494 ± 0.004
UCCUGGAACAGCUUGCAUAGUAUAAACAAA	0.0505 ± 0.015
UCCUGGAUGUCCUUGCAUACUAAUUAGUUA	0.00561 ± 0.0042
UCCUGGAUGACGUUGCAUAGUAUUUAGAAA	0.0501 ± 0.014

Same assay, conditions: auxiliary factor: none (no GTSF1)

Sequence	pre-steady-state target cleavage rate
UCCUGGAUGUCGAACGAUAGUAUUUAGAUA	< 0.0001
UCCUGGAUGUCGAUCCAUAGUAUUUAGAUA	< 0.0001
UCCUGGAUGUCGAACGAUAGUGUUUAGUUA	< 0.0001
UCCUGGAUGUCGAUCCUUAGUAUUUAGUUA	< 0.0001
UCCUGGAUGUCGAACGUAUGUGUUUAGUUA	< 0.0001
UCCUGGAUGUCGUUGCAUAGAUUUUAGUUA	0.00439 ± 0.0019
UCCUGGAUGUCGAACGUAUCUAUUUAGUCA	< 0.0001
UCCUGGAUGUCGAACGUAUCUAUUCUAGUUA	< 0.0001
